Results filed as inconclusive are left out. Activity calls are given as the source filed them. Unless noted, calls come from the whole dose curve; as a rule, active = well fitted curve in the direction sought with a large enough effect; inconclusive = small, poorly fitted or top-dose-only effect, or another doubt; inactive = no such curve, though single readings can be large; an effect the other way counts as inactive or inconclusive.
Tests used:
[1] = qHTS for differential inhibitors of proliferation of Plasmodium falciparum line 3D7 (AID 1876);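 note: parasite growth measured after three days of culture; 0% = vehicle wells and -100% = reference inhibitor wells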
[2] = qHTS for differential inhibitors of proliferation of Plasmodium falciparum line D10 (AID 1877);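 note: parasites grown with compound for 72 h before DNA staining; plate controls were vehicle wells for no effect and reference inhibitor wells for full effect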
[3] = qHTS for differential inhibitors of proliferation of Plasmodium falciparum line Dd2 (AID 1882); settings: Potency: Plasmodium falciparum Dd2 proliferation inhibition;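 note: series mostly up to about 29 µM; plate controls were DMSO vehicle for no effect and 0.29 µM artemisinin for full effect; nearly all actives have a fitted effect of over 65% in size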
Method in brief: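 SYBR Green DNA fluorescence (ex 485, em 535 nm) after overnight lysis quantifies parasite growth; compound exposure lasted 72 h at 37 C on infected red cells at 2.5% hematocrit, 0.3% parasitemia (final). Artemisinin 0.29 uM and vehicle wells define normalization.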

[4] = qHTS for differential inhibitors of proliferation of Plasmodium falciparum line HB3 (AID 1886); settings: Potency: Plasmodium falciparum HB3 proliferation inhibition;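 note: parasites grown with compound for 72 h before SYBR Green readout; plate controls were vehicle for no effect and reference inhibitor for full effect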
[5] = qHTS Assay for Modulators of Human Peripheral Myelin Protein 22 (PMP22) Expression/Activity (AID 1967; active = well fitted curve in the direction sought with a large enough effect in the signal ratio; the % refers to the signal ratio;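 note: 0% = untreated cells and 100% end not stated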)
Method in brief: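 Luminescence ratio of Pmp22 promoter-driven green luciferase to EF-alpha-driven red luciferase, in engineered mouse MSC80 Schwann cells, served as read-out. Compounds were incubated 24h; untreated cells defined 0% Activity; curves were classified by r2, magnitude and activity.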

[6] = target: Ferritin light chain (Equus caballus) (UniProt P02791); assay: qHTS Validation Assay for Identification of Novel General Anesthetics (AID 2323); note: series mostly up to about 77 µM; % is set by controls: 0 for no effect and ±100 for the full control effect
Sequence of Ferritin light chain (Equus caballus) (P02791 2-175 limits assumed): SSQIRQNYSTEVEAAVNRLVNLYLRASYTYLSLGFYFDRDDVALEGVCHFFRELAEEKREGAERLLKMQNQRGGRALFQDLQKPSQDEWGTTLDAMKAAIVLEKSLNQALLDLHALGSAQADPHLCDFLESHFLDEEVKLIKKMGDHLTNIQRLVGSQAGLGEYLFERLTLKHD
Method in brief: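 Fluorescence at 535 nm (excitation 380 nm) reported loss of 1-AMA binding to horse-spleen apoferritin (10 uM) in PBS with 50% saturated 1-aminoanthracene, after 10 min room-temperature incubation with compound; values from Hill fits of normalized response.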

[7] = target: ATP-dependent DNA helicase Q1 (Homo sapiens) (UniProt P46063); assay: qHTS Validation Assay for Inhibitors of RecQ-Like Dna Helicase 1 (RECQ1) (AID 2353);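 note: plate controls were DMSO vehicle for no effect and enzyme-free control for full effect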
Method in brief: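 RECQ1T1 50 nM; forked duplex (20 bp + 30-nt ss tails) 200 nM, ATP 2 mM final; pH 8.0, 2 mM MgCl2, 2.5 ug/ml poly(dI-dC); 15 min compound preincubation; discontinuous kinetic read over 2 h at RT.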

[8] = target: RecQ-like DNA helicase BLM (Homo sapiens) (UniProt P54132); assay: qHTS Validation Assay for Inhibitors of Bloom's syndrome helicase (BLM) (AID 2364);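 note: plate controls were DMSO vehicle for no effect and enzyme-free control for full effect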
Sequence of RecQ-like DNA helicase BLM (Homo sapiens) (P54132 whole entry, looked up): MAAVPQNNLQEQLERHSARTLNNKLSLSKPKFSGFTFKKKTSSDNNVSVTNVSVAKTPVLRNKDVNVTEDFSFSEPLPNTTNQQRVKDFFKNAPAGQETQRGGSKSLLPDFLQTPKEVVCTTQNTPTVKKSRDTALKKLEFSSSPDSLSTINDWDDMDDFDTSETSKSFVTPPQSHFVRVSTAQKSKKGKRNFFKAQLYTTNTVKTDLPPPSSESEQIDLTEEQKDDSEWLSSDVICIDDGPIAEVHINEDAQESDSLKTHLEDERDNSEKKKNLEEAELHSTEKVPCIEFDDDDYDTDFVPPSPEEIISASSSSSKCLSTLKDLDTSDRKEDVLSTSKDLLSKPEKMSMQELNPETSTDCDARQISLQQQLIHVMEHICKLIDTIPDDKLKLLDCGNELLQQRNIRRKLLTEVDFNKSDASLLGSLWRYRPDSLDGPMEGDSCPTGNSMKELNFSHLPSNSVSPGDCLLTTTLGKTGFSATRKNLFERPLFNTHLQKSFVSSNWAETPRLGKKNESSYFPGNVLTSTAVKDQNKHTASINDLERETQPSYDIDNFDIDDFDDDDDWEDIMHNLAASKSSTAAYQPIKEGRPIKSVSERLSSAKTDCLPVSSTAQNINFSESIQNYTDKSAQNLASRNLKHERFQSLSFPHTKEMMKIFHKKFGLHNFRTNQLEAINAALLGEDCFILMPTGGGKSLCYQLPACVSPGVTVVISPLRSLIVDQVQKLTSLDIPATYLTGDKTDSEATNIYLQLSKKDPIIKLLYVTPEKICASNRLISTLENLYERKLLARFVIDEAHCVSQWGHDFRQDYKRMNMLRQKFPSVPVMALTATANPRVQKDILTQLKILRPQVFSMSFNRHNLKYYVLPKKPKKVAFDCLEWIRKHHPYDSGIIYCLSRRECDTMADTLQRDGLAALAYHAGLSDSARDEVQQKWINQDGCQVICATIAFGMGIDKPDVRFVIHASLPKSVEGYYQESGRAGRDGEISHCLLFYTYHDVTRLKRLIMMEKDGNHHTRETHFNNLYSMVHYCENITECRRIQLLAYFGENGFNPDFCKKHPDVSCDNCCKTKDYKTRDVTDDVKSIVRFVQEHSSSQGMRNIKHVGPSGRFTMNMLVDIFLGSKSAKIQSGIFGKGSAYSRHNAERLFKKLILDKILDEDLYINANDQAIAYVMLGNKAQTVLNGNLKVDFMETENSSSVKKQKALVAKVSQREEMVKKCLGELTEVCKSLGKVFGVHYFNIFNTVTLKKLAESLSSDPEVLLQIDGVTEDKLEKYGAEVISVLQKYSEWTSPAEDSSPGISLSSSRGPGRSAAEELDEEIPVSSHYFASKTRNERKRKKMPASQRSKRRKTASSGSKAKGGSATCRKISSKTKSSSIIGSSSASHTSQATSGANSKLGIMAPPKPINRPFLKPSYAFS
Method in brief: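 BLM 50 nM in 25 mM Tris-HCl pH 8.0, 5 mM NaCl, 2 mM MgCl2, 1 mM DTT, 0.01% Tween-20, 2.5 ug/ml poly(dI-dC); 15 min cpd preinc, RT. Start: 200 nM forked DNA + 2 mM ATP (final). TAMRA read, 2 reads 2 h apart.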

[9] = Validation screen for small molecules that induce DNA re-replication in MCF 10A normal breast cells (AID 463097); note: 0% is about no effect; nearly all actives have a fitted effect of over 60% in size
Method in brief: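 Image-based qHTS: normal breast cells are incubated with compound for 48 hr, stained with Hoechst, and scanned for total nuclear fluorescence. Compounds raising the fraction of nuclei with elevated DNA content count as re-replication inducers.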

[10] = Quantitative high throughput screen for delayed death inhibitors of the malarial parasite plastid, 96 hour incubation (AID 488745); note: series mostly up to about 29 µM; % is set by controls: 0 for no effect and ±100 for the full control effect; nearly all actives have a fitted effect of over 70% in size
Method in brief: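 Decreased firefly luciferase luminescence indicates inhibited growth of reporter-integrated P. falciparum after two generations (96 h, 37 C, 5% CO2). Infected erythrocytes at 0.1% parasitemia, 2% hematocrit, in Albumax-supplemented RPMI 1640.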

[11] = Quantitative high throughput screen for delayed death inhibitors of the malarial parasite plastid, 48 hour incubation (AID 488752); note: % is set by controls: 0 for no effect and ±100 for the full control effect; nearly all actives have a fitted effect of over 65% in size
Method in brief: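 One-generation (48 h) growth assay: a decrease in luciferase signal from an integrated reporter in P. falciparum-infected red cells (0.1% parasitemia, 2% hematocrit) after compound exposure at 37 C indicates parasite inhibition.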

[12] = target: M-phase phosphoprotein 8 (Homo sapiens) (UniProt Q99549); assay: qHTS Validation Assay for Inhibitors for MPP8 Chromodomain Interactions with Methylated Histone Tails (AID 488949);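 note: 50 nM MPP8 with 50 nM peptide preformed then compounds added for 30 min; AlphaScreen signal from MPP8 chromodomain bound to biotinylated H3K9me3 peptide; top concentration of the series differs between compounds; % is set by controls: 0 for no effect and ±100 for the full control effect; nearly all actives have a fitted effect of over 55% in size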
Sequence of M-phase phosphoprotein 8 (Homo sapiens) (Q99549 whole entry, looked up): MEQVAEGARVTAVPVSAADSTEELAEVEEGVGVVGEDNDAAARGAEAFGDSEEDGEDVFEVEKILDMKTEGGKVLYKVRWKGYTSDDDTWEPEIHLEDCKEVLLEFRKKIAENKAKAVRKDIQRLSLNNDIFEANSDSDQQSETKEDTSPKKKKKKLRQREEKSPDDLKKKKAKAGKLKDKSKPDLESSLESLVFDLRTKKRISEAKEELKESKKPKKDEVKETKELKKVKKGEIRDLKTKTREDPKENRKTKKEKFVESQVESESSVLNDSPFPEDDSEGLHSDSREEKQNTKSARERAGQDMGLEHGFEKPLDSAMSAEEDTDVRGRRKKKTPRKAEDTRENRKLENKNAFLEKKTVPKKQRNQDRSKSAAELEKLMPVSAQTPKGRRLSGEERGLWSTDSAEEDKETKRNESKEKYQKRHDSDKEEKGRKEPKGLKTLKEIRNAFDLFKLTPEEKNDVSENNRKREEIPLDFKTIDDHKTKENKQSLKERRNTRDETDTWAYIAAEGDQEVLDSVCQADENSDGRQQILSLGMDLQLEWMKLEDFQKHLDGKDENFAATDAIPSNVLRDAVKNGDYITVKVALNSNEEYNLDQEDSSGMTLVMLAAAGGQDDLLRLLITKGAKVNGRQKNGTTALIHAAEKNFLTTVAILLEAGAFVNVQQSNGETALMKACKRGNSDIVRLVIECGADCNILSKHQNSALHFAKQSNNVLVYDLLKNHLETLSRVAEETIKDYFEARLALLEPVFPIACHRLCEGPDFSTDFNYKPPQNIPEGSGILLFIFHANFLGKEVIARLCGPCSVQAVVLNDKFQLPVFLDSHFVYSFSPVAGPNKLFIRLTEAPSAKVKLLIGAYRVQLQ
Method in brief: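 50 nM MPP8 + 50 nM b-H3K9me3 peptide, PBS pH 7.4/0.01% Tween-20, 30 min RT; + cpd 30 min RT; + AlphaScreen donor/Ni-chelate acceptor beads 10 ug/mL final, 30 min dark; luminescence read.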

[13] = target: Transient receptor potential cation channel subfamily V member 1 (Homo sapiens) (UniProt Q8NER1); assay: HTS Assay for Compounds that Act as Enhancers of the Vanilloid Receptor 1 (AID 488979); note: 0% is about no effect
Sequence of Transient receptor potential cation channel subfamily V member 1 (Homo sapiens) (Q8NER1 whole entry, looked up): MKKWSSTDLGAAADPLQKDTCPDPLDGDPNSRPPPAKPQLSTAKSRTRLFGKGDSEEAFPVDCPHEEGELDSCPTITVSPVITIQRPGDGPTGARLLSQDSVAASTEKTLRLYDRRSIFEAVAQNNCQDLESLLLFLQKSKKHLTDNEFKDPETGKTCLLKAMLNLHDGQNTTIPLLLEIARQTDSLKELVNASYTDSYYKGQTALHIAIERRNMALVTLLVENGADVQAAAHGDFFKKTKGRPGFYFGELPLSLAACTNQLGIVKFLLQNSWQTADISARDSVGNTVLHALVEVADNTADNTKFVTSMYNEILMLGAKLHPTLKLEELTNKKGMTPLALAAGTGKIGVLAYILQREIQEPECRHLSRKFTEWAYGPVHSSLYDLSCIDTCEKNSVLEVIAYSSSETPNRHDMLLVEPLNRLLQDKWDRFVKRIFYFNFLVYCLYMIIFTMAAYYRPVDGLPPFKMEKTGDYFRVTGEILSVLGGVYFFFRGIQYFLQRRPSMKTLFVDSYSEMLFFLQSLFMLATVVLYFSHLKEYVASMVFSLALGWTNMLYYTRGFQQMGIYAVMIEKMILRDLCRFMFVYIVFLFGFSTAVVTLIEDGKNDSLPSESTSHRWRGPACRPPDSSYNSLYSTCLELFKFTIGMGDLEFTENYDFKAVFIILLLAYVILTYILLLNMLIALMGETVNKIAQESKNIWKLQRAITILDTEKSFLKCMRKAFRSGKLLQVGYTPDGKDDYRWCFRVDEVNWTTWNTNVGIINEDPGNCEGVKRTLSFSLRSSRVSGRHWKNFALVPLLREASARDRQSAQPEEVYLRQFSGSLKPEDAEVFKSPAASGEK
Method in brief: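 TRPV1-expressing cells loaded with Fluo-8 calcium dye; compounds added and calcium influx read kinetically for 3 min (agonist phase), then capsaicin at EC20 added and read 2 min more for enhancement. Fluorescence ex 480/em 520 nm.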

[14] = target: Thyrotropin receptor (Homo sapiens) (UniProt P16473); assay: qHTS Assay for Antagonists of the Thyroid Stimulating Hormone Receptor (AID 488980); note: series mostly up to about 58 µM; 0% is about no effect
Sequence of Thyrotropin receptor (Homo sapiens) (P16473 whole entry, looked up): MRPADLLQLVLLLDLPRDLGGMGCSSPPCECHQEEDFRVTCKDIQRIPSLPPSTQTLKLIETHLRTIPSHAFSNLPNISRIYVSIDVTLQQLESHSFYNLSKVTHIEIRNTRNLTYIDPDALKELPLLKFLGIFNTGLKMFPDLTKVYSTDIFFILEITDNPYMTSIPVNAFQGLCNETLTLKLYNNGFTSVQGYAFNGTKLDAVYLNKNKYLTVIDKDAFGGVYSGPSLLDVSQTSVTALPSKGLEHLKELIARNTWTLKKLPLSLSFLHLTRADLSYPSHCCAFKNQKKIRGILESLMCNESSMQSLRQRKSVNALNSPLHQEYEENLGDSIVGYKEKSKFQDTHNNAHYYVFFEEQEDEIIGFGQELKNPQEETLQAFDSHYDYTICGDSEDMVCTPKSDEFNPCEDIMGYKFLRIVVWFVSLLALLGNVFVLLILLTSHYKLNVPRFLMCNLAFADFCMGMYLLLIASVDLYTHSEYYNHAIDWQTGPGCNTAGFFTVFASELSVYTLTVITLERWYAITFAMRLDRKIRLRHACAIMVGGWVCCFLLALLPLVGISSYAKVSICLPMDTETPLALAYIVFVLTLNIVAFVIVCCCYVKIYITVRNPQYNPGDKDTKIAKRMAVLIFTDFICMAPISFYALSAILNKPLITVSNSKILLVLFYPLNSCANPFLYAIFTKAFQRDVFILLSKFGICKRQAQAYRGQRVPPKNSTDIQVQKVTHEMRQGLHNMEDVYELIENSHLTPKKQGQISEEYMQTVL
Method in brief: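 Readout is cAMP by HTRF competition between cellular cAMP and cAMP-d2 for a cryptate-labelled antibody. Antagonism was assessed in TSHR-transfected HEK293 cells stimulated with 4 nM TSH (EC80, final) in the presence of RO 20-1724.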

[15] = target: Thyrotropin-releasing hormone receptor (Homo sapiens) (UniProt P34981); assay: qHTS for Small Molecule Agonists and Allosteric Enhancers of Human TRH Receptor: Validation Screen for Agonists (AID 493127;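 active = calcium activation more than 3 SD above the typical response in the agonist read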;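 note: intracellular calcium rise by fluo-8 fluorescence before TRH EC20 addition; 0% is about no effect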); settings: TRH receptor agonist cell assay; at 2 µM; hits give high values
Sequence of Thyrotropin-releasing hormone receptor (Homo sapiens) (P34981 whole entry, looked up): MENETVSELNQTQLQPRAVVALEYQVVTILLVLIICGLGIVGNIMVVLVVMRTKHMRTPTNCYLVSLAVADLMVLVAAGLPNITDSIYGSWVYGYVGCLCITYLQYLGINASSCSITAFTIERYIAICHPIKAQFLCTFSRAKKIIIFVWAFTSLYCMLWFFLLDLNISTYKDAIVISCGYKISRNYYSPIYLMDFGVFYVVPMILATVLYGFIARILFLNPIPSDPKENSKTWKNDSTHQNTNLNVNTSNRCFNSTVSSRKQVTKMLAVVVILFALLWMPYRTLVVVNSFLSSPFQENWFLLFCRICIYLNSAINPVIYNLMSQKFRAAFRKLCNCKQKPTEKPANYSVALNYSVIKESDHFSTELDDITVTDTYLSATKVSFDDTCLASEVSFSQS
Method in brief: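 Compound-evoked intracellular calcium release in fluo-8-loaded TRHR cells, read kinetically on FDSS (Ex 480/Em 530, 1 s/cycle) after 23 nL pintool transfer. Agonist phase preceded 10 nM TRH EC20 addition.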

[16] = target: Galactokinase (Homo sapiens) (UniProt P51570); assay: qHTS Validation Assay for Inhibitors of Human Galactokinase (GALK) (AID 493189); note: 0% is about no effect
Sequence of Galactokinase (Homo sapiens) (P51570 whole entry, looked up): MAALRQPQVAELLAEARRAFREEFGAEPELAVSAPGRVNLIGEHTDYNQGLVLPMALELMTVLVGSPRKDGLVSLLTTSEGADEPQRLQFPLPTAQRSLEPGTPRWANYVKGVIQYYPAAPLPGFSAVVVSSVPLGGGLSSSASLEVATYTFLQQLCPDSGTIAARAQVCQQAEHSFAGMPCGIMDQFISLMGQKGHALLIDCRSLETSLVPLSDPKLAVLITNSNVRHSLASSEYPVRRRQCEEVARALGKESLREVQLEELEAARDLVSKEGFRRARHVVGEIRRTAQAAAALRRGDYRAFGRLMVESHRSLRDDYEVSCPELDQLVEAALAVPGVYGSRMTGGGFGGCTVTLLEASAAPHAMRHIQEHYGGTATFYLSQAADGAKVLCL
Method in brief: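 5 nM GALK / 100 uM galactose / 35 uM ATP, 20 mM HEPES pH8.0, 5 mM MgCl2, 60 mM NaCl, 1 mM DTT, 0.01% BSA (final). RT 1 h; Kinase-Glo Plus luminescence.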

[17] = Validation screen for small molecules that induce DNA re-replication in SW480 colon adenocarcinoma cells (AID 504364); note: 0% is about no effect
Method in brief: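 Image-based DNA content read-out: Hoechst stain 40 min, total nuclear fluorescence intensity (ex 405 nm, em 500-530 nm) after 48 h compound exposure of 250 SW480 cells/well at 37 C, 5% CO2, versus DMSO vehicle.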

[18] = tested on: Zika virus NS2B-NS3 protease; assay: Primary screen GU AMC qHTS for Zika virus inhibitors (AID 1347154);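 note: 0% = no-inhibitor control and -100% = no-enzyme control; nearly all actives have a fitted effect of over 70% in size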
Method in brief: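 Unlinked Zika NS2B hydrophilic domain/NS3 protease domain noncovalent complex (25 nM final) in 10 mM Tris-HCl pH 8.0, 0.01% Tween 20, with AMC peptide substrate. Fluorescence (ex 340, em 450 nm) change over 15 min, room temperature; percent inhibition fitted to 4-parameter Hill equation.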

[19] = Confirmatory qHTS for small molecule stabilizers of the endoplasmic reticulum resident proteome: Secreted ER Calcium Modulated Protein (SERCaMP) assay (AID 1508628); note: series mostly up to about 76 µM; % is set by controls: 0 for no effect and ±100 for the full control effect; nearly all actives have a fitted effect of over 40% in size
Method in brief: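 Reporter secretion upon ER calcium depletion (100 nM thapsigargin, 4 h, 37C) is measured as medium luminescence with coelenterazine, after 16 h compound pretreatment of SH-SY5Y-GLuc-SERCaMP cells; primary at three concentrations up to 38.3 uM, follow-up at 11 (up to 76.6 uM).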

CN1CCN(c2ccc3ccccc3n2)CC1
inactive: Potency [1] | Potency [2] | Potency [3] | Potency [4] | outcome [5] | outcome [6] | Potency [7] | Potency [8] | Potency [9] | Potency [10] | Potency [11] | Potency [12] | outcome [13] | outcome [14] | activation [15] 1.56% | outcome [16] | Potency [17] | Potency [18] | Potency [19]

— PubChem BioAssay (NCATS)
